WRN helicase inh-1: WRN helicase (human) inhibition. Q14191. WRN helicase unwinding, fluorescent forked duplex, kinetic. Potency, µM (doses to about 114 µM), without a hit: at the top dose activity change, negative = inhibition, actives largely listed as inhibitors. 360,000 tested, 0.46% active. AID 651768; note: potency is the fitted concentration of half-maximal effect; % is set by controls: 0 for no effect and ±100 for the full control effect; nearly all actives have a fitted effect of over 55% in size
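Primary qHTS, 1536-well format. 20 nM WRN + compound, 15 min RT; start with 100 nM forked fluorophore/quencher duplex, 2 mM ATP (final); kinetic read ex 525/em 598 nm.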
Pol iota inh: blocks human DNA polymerase iota activity | Potency, µM (top dose mostly 115 µM), for inactives: top-dose activity, negative = inhibition, hits mostly inhibitors | 390,000 tested, 1% active | Pol iota fluorescent replication assay, 10 min | Q9UNA4; note: potency is the fitted concentration of half-maximal effect
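Fluorescent replication assay read twice, at 0 min and 10 min after adding 50 nM (final) substrate. Enzyme (10 nM) and compounds were first incubated 15 min at room temperature; enzyme-free buffer wells were negative controls.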
Pol kappa inh-1: DNA polymerase kappa (human) inhibition; Q9UBT6; Potency, µM (series often up to 107 µM), for the others: at the top dose activity, negative = inhibition, most hits filed as inhibitors; purified Pol kappa, fluorescent DNA synthesis assay, 10 min; 400,000 tested, 0.53% active; note: potency is the fitted concentration of half-maximal effect; % is set by controls: 0 for no effect and ±100 for the full control effect
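Enzyme at 10 nM met test compounds for 15 min at room temperature. Substrate addition (50 nM final) began the reaction, which was monitored by fluorescence at 0 and 10 min.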
Pol eta inh-1: inhibitors of human DNA polymerase eta; Potency, µM (highest dose often 114 µM), without a hit: at the highest dose activity change, negative = inhibition, most hits filed as inhibitors; recombinant Pol eta, fluorescent DNA replication assay; 390,000 tested, 1.2% active; note: potency is the fitted concentration of half-maximal effect; % is set by controls: 0 for no effect and ±100 for the full control effect
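Fluorescent replication assay: 50 nM final substrate added after a 15 min room-temperature compound preincubation with 10 nM enzyme. Signal taken at 0 min and again at 10 min.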
PI5P4Ka inh: inhibitors of human PI5P4K alpha. P48426. 330,000 tested, 1.2% active. max response, %. AID 652105. PI5P4Kalpha enzyme, ADP-Glo luminescence, 60 min; stronger effect = lower value; active = max response of -50% or lower; inconclusive = between -30% and -50%; inactive = -30% or higher; note: value at the top dose of about 77 µM; % is set by controls: 0 for no effect and ±100 for the full control effect
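Luminescence from ADP-Glo served as readout of PI5P4Kalpha activity in a qHTS format. Reaction: enzyme, substrate, compound, ATP at 5 microM final, 60 min at RT.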
POLB inh: DNA polymerase beta (human) inhibition | P06746 | Pol beta primer extension/strand displacement, fluorescence kinetic | Potency, µM (doses to about 114 µM), for the others: at the top dose activity change, negative = inhibition, usual class: inhibitors | 340,000 tested, 1.3% active | AID 485314; note: potency is the fitted concentration of half-maximal effect; % is set by controls: 0 for no effect and ±100 for the full control effect
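Values derive from four-parameter Hill fits of normalized kinetic data: reads at 0 and 10 min following addition of 50 nM substrate to 10 nM Pol beta preincubated 15 min with compound.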
TbPGK inh: blocks T. brucei phosphoglycerate kinase. Potency, µM (top dose mostly 57.5 µM), inactives show at the highest dose activity change, negative = inhibition, usual class: inhibitors. shares compounds with Pol kappa inh-1. TbPGK coupled GAPDH assay, Kinase-Glo luminescence. 500 tested, 79% active. AID 686980; note: potency is the fitted concentration of half-maximal effect; % is set by controls: 0 for no effect and ±100 for the full control effect; nearly all actives have a fitted effect of over 65% in size
POLI cherry-pick: Human Pol iota inhibitor confirmatory assay; 1,500 tested, 77% active; Pol iota primer extension, TAMRA/BHQ fluorescence; shares compounds with Pol kappa inh-1; Potency, µM, hits mostly inhibitors; note: potency is the fitted concentration of half-maximal effect
GALK inh confirm: galactokinase (human) inhibition, confirmation; shares compounds with Pol eta inh-1; purified GALK, Kinase-Glo ATP depletion luminescence; Potency, µM (top dose mostly 115 µM), for inactives: at the top dose activity, negative = inhibition, actives largely listed as inhibitors; 150 tested, 70% active; AID 2015
GALK redox cs: generates H2O2 by redox cycling, flagging GALK artifacts; Phenol red-HRP H2O2 redox cycling, absorbance 600 nm; AID 2035; shares compounds with Pol eta inh-1; Potency, µM (doses to about 115 µM), without a hit: at the top dose activity change, negative = H2O2 signal, hits mostly inhibitors; 150 tested, 40% active
HEK293 viability: counter-screen for GALK inhibitors: HEK293 cell cytotoxicity; shares compounds with Pol eta inh-1; 170 tested, 10% active; Potency, µM (doses to about 46.1 µM), for the others: at the top dose activity change, negative = cytotoxicity, actives largely listed as inhibitors; HEK-293 viability, ATP luminescence (CellTiter-Glo), 24/48 h; AID 2547; note: potency is the fitted concentration of half-maximal effect; % is set by controls: 0 for no effect and ±100 for the full control effect
Pol kappa inh-2: Pol kappa (human) inhibition, cherry-pick confirmation. 920 tested, 76% active. purified Pol-kappa, fluorescent strand-displacement substrate. Potency, µM, hits mostly inhibitors. shares compounds with Pol eta inh-1. AID 720501; note: potency is the fitted concentration of half-maximal effect
Pol eta inh-2: confirmation of human DNA polymerase eta inhibitors | shares compounds with Pol eta inh-1 | Pol eta primer extension, TAMRA/BHQ fluorescence, 10 min | Potency, µM, most hits filed as inhibitors | 2,600 tested, 64% active | AID 720502; note: potency is the fitted concentration of half-maximal effect
WRN helicase inh-2: WRN helicase inhibition, cherry-pick retest; shares compounds with WRN helicase inh-1; WRN helicase DNA unwinding, fluorescence kinetic; Potency, µM (top dose mostly 57.1 µM), inactives show top-dose activity, negative = inhibition, actives largely listed as inhibitors; 610 tested, 63% active; AID 720497; note: potency is the fitted concentration of half-maximal effect; nearly all actives have a fitted effect of over 65% in size
TO displacement: binds DNA, flagged in WRN inhibitor counterscreen. shares compounds with WRN helicase inh-1. Potency, µM (doses to about 57.1 µM), for inactives: at the highest dose activity change, negative = inhibition, most hits filed as inhibitors. thiazole orange DNA binding displacement, fluorescence. 610 tested, 10% active;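 note: drop in dye fluorescence marks compound binding to DNA; potency is the fitted concentration of half-maximal effect; % is set by controls: 0 for no effect and ±100 for the full control effect; nearly all actives have a fitted effect of over 60% in size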
BLM counter: counter-screen for WRN helicase inhibitors: human BLM helicase inhibition | shares compounds with WRN helicase inh-1 | Recombinant BLM helicase DNA unwinding, red fluorescence | 610 tested, 60% active | Potency, µM (top dose mostly 57.1 µM), without a hit: top-dose activity change, negative = inhibition, actives largely listed as inhibitors; note: potency is the fitted concentration of half-maximal effect; nearly all actives have a fitted effect of over 60% in size
Target sequence (P54132 whole entry, looked up): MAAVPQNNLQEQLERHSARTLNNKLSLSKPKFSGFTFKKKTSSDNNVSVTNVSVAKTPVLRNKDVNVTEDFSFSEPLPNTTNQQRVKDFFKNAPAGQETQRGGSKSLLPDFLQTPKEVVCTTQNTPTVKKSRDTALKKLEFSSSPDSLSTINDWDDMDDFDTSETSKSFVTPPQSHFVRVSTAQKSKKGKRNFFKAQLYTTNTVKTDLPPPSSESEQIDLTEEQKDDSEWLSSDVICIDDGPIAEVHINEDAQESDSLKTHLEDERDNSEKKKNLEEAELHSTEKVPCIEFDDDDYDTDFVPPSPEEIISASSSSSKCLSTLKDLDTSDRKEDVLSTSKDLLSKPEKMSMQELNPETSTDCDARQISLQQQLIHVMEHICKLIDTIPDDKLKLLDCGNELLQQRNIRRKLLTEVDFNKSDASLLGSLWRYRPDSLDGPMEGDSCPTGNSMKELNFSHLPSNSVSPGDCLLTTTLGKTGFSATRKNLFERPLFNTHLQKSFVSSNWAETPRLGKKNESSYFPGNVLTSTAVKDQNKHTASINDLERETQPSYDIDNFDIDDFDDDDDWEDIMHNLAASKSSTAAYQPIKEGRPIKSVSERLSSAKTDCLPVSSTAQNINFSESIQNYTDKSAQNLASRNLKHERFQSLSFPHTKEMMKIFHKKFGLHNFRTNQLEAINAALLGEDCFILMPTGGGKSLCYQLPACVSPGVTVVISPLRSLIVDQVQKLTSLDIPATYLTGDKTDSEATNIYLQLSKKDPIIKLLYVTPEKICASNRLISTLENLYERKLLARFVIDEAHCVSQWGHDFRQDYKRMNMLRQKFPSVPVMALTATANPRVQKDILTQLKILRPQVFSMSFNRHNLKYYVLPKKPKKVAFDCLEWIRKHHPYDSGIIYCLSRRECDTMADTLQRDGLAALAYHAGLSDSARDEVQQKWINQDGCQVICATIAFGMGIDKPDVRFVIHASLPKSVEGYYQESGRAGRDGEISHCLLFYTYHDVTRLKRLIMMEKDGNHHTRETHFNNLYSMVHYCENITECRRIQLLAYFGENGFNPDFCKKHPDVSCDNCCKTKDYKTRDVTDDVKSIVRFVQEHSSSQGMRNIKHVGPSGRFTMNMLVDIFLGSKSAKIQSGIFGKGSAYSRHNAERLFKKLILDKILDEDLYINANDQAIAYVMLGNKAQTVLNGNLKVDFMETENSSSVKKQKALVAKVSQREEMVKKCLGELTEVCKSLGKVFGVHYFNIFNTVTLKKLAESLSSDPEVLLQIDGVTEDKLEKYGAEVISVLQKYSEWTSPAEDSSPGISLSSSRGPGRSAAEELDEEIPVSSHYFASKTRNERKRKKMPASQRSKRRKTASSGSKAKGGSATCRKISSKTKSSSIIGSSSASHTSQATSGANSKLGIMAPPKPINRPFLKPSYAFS
Numbers without * were called inactive; ? = inconclusive; nt = no result given; [ ] = another dose, or the depositor's remark. Rows were chosen to be rich in hits. Some 2.8% of all compounds tested hit in one or more screens of this group. Unless noted, calls come from the whole dose curve; as a rule, active = well fitted curve in the direction sought with a large enough effect; inconclusive = small, poorly fitted or top-dose-only effect, or another doubt; inactive = no such curve, though single readings can be large; an effect the other way counts as inactive or inconclusive.

SMILES	WRN helicase inh-1	Pol iota inh	Pol kappa inh-1	Pol eta inh-1	PI5P4Ka inh	POLB inh	POLI cherry-pick	Pol eta inh-2	WRN helicase inh-2	TO displacement	BLM counter	others
COc1cc(/C=C2\CCc3c2nc2ccccc2c3C(=O)O)cc(OC)c1OC	31.6µM*	10µM*	44.7µM*	3.16µM*	-62.2*	3.16µM*	21.2*	15.1*	19.2µM*	?	19.2µM*
O=C(Nc1ccc(Cl)c(Cl)c1)Nc1nnc(-c2ccncc2)s1	?	?	?	?	-19.8	?	?	nt	2.71µM*	45.5%	1.21µM*
Cc1ccc(Oc2ncccc2C(=O)NC2CCSC2=O)cc1 (stereo not drawn)	-7.2%	74.7%	-14.7%	1.4%	-3.1	4.0%	nt	nt	nt	nt	nt
CC1=C([N+](=O)[O-])C(c2ccc3c(c2)OCO3)N(C)C(=O)N1C (stereo not drawn)	?	28.0%	-14.4%	-14.9%	?	-1.2%	nt	nt	-6.4%	-1.3%	-13.5%
CCCC1(C)C(C#N)(C#N)C1(C#N)C#N	nt	nt	6.8%[60.1 µM]	nt	nt	nt	nt	nt	nt	nt	nt
Nc1ccc2c(c1)C(=O)C(=O)c1ccccc1-2	35.5µM*	1µM*	-8.5%	0.794µM*	-27.1	5.01µM*	6.7*	4.78*	19.2µM*	?	3.41µM*	TbPGK inh=1.63µM*;GALK inh confirm=2.37µM*;GALK redox cs=1.33µM*;HEK293 viability=7.91µM*
COc1cc(N=Nc2cccc(S(N)(=O)=O)c2)c2ccccc2c1N	?	?	-26.5%	?	-28.8	?	nt	nt	?	?	?
COCCn1c(=O)sc2ccccc2c1=O	?	89.0%	-7.8%	-2.4%	-29.6	5.6%	nt	nt	5.8%	-4.3%	-10.9%
Cc1cc(NC(=O)Cc2cccs2)no1	?	7.94µM*	22.4µM*	22.4µM*	nt	8.91µM*	15*	19*	8.57µM*	24.1µM*	0.961µM*

Screening results deposited in PubChem BioAssay by National Center for Advancing Translational Sciences (NCATS).
